GLD-1 TGE inh = GLD-1-TGE RNA interaction inhibition (C. elegans). 320,000 tested, 0.44% active. AID 2280. Q17339. purified GLD-1 + fluorescein TGE RNA, fluorescence polarization. inhibition, % at 5.96 µM;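 active = percent inhibition above a per-plate cutoff, the plate mean of test compounds plus 3 SD, cut at about 30% in these data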
E coli Lon inh = inhibits E. coli Lon protease | P0A9M0 | purified E. coli Lon protease, fluorescence polarization | inhibition, % at 7.94 µM | 360,000 tested, 0.42% active; in the data active = inhibition above about 13%, passing the limit was not always enough
MCL1-BIM inh = inhibitors of human MCL1 binding to BIM-BH3 peptide | 320,000 tested, 0.68% active | Q07820 | inhibition, % at 10.9 µM | GST-MCL1 / FITC-Bim-BH3 fluorescence polarization | AID 2057;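 active = inhibition above the mean inhibition of all tested compounds plus 3 SD, set per campaign, cut at about 40% in these data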;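 also: higher means more loss of mP so more displacement of Bim peptide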
LANA DNA inh = KSHV C-LANA DNA binding inhibition; AID 504423; MBP-C-LANA/FAM-LBS DNA binding, fluorescence polarization; inhibition, % at 9 µM; 340,000 tested, 0.078% active;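 active = highest replicate inhibition at or above 60% at 9 µM, even if other replicates fall short; inactive = all replicates below 60% inhibition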
Bcl-xL primary = inhibitors of human Bcl-xL. Q07817. AID 2129. GST-Bcl-xL / FITC-Bim BH3 peptide fluorescence polarization. 320,000 tested, 0.7% active. inhibition, % at 10.9 µM;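 active = inhibition above the mean of all tested compounds plus 3 SD, cutoff set per campaign, cut at about 30% in these data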;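 also: inhibitors lower millipolarization by displacing the labeled peptide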
Target sequence (Q07817 whole entry, looked up): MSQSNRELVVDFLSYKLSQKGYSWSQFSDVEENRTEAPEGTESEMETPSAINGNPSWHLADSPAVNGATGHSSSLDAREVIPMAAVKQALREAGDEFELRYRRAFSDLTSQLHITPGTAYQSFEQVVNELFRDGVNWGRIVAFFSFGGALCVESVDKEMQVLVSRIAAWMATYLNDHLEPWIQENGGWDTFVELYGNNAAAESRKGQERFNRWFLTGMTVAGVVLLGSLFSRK
Keap1 Nrf2 FP = disrupts human Keap1 binding to Nrf2 peptide. 340,000 tested, 0.15% active. Keap1 Kelch-Nrf2 peptide fluorescence polarization, 1536-well. Q14145. inhibition, % at 9.4 µM; in the data active = inhibition above about 12%;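 also: human Keap1 Kelch domain with fluorescein labeled Nrf2 9mer peptide probe; higher means more block of Keap1 binding to Nrf2 peptide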
BCLXL inh confirm = counter-screen for MCL1 inhibitors: confirmation of human Bcl-xL inhibitors; shares compounds with MCL1-BIM inh; GST-Bcl-xL / FITC-Bim BH3 peptide FP binding; 1,700 tested, 54% active; inhibition, % at 10.9 µM; AID 2166;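 active = inhibition above a cutoff equal to the mean inhibition of all tested compounds plus 3 SD, cut at about 30% in these data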
MCL1 inh confirm = MCL1-BIM-BH3 interaction inhibition, confirmation; 1,700 tested, 61% active; inhibition, % at 10.9 µM; shares compounds with MCL1-BIM inh; AID 2168; GST-MCL1 / FITC-Bim-BH3 fluorescence polarization;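 active = inhibition above the average of all tested compounds plus 3 SD, cut at about 40% in these data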
GLD-1 TGE cf = GLD-1 TGE RNA interaction inhibition, confirmation. inhibition, % at 5.96 µM. 550 tested, 10% active. shares compounds with GLD-1 TGE inh. GLD-1/FL-TGE RNA fluorescence polarization, biochemical;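 active = average inhibition across triplicates above the hit cutoff set in the primary screen, cut at about 32% in these data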
Keap1 Kelch bind = binds and thermally shifts human Keap1 Kelch domain | max delta Tm, degrees C | shares compounds with Keap1 Nrf2 FP | Keap1 Kelch thermal shift, delta Tm; stronger effect = higher value | 400 tested, 8% active; in the data active = max delta Tm above about 0.48 degrees C
eLon confirm = confirmation of E. coli Lon protease inhibitors; purified E. coli Lon, fluorescence polarization; 1,400 tested, 31% active; inhibition, % at 7.94 µM; shares compounds with E coli Lon inh; in the data active = inhibition above about 16%
Numbers stand for hits; 0 = inactive; - = not tested or not shown; + = active, no number. Rows were chosen to be rich in hits. Some 1.3% of all compounds tested hit in one or more screens of this group.

SMILES | GLD-1 TGE inh | E coli Lon inh | MCL1-BIM inh | LANA DNA inh | Bcl-xL primary | Keap1 Nrf2 FP | BCLXL inh confirm | MCL1 inh confirm | eLon confirm | others
CC(=O)n1cc(C=C2C(=O)NC(=O)NC2=O)c2ccccc21 | 0 | 0 | 0 | 0 | 0 | 0 | - | - | -
COc1ccc(C(O)C(C)NC(C)C(O)c2ccc(OC)cc2)cc1 (configuration not stated) | 0 | 0 | 0 | - | 0 | - | - | - | -
Cc1ccc2c(c1)NP(=S)(Oc1ccccc1)N2 (configuration not stated) | - | 0 | - | 0 | - | 0 | - | - | -
CC12CN3CN(C1)CC(C)(C3)C2=NO | 0 | 0 | 0 | 0 | 0 | 0 | - | - | -
Cc1ccccc1-n1c(C)nc2ccsc2c1=O | 0 | 0 | 0 | 0 | 0 | 0 | - | - | -
Cc1cccc(NP2(=O)NCCCN2)c1 | - | 0 | - | 0 | - | 0 | - | - | -
COC(=O)C1=C(c2ccccc2OCc2ccccc2)C[C@@H]2CC[C@H]1N2C(=O)NCCc1ccc(F)cc1 | 0 | 0 | 0 | 0 | 0 | 0 | - | - | -
COc1cc2c(cc1OC)-c1c(OC)c(OC)c(OC)c3ccnc(c13)C2=O | 40.8 | - | 54.8 | - | 51.9 | - | 58.6 | 56.1 | - | GLD-1 TGE cf=41.0
CSCCC(c1nnnn1-c1ccc2c(c1)OCCO2)N1CCC(n2c(=O)[nH]c3ccccc32)CC1 (configuration not stated) | - | 0 | - | - | - | - | - | - | -
COc1ccc2c(c1)NP(=S)(Oc1ccccc1)N2 (configuration not stated) | 0 | 0 | 56.7 | 0 | 50.2 | 0 | 56.1 | 82.2 | -
Nc1ccc2nonc2c1[N+](=O)[O-] | + | 193.5 | + | 80.3 | + | 52.2 | + | + | + | GLD-1 TGE cf=158.3;Keap1 Kelch bind=0
CCCCC(=O)N/N=C/c1c(O)n(-c2cccc3ccccc23)c(=O)[nH]c1=O | 0 | 0 | 0 | 0 | 0 | 0 | - | - | -
O=C(Nc1cccc2ccccc12)N1Cc2ccccc2-n2nncc2C1 | - | 0 | - | - | - | - | - | - | -
COc1ccc(-n2nnnc2C(c2cccc3ccccc23)N2CCC3(CC2)C(=O)NCN3c2ccccc2)cc1 (configuration not stated) | - | 0 | - | - | - | - | - | - | -
N#CC(C#N)=Cc1ccc(-c2ccccc2)o1 | 0 | - | 0 | - | 0 | - | - | - | -
Cn1cc(C=C2C(=O)NC(=O)NC2=O)c2ccccc21 | 0 | 117.2 | + | 0 | + | 0 | + | + | +
O=c1cc(C(F)(F)F)c2cc3c4c(c2o1)CCCN4CCC3 | + | + | + | 0 | + | 13.6 | 179.4 | + | 167.0 | Keap1 Kelch bind=0
CN(c1ccc(O)cc1)c1ccc([N+](=O)[O-])c2nonc12 | - | 0 | - | - | - | - | - | - | -
O=[N+]([O-])c1ccc(N2CCCCCC2)c2nonc12 | 137.7 | 61.4 | 149.5 | 0 | 132.1 | 0 | 107.7 | 113.4 | 20.7
Cc1cc2c(C(F)(F)F)cc(=O)oc2c2c1NCCC2 | 111.7 | 65.2 | 145.6 | 0 | 112.2 | 0 | 94.6 | 93.6 | 62.4
N#CC(C#N)=Cc1ccc(-c2ccccc2F)o1 | 0 | 0 | 99.7 | 0 | 61.8 | 0 | 123.3 | 150.1 | -
COc1ccc(-c2nc3ccc(Br)cn3c2CC(=O)N2CCCC2)cc1OC | - | 0 | - | - | - | - | - | - | -
C[n+]1c(-c2ccccc2)c2cc(N)ccc2c2ccc(N)cc21 | 135.5 | 154.1 | + | 0 | 155.5 | 0 | 188.6 | + | 76.0
CN1CCc2cc3c(c4c2C1Cc1ccccc1-4)OCO3 (configuration not stated) | 94.4 | 148.2 | + | 0 | 165.5 | 0 | 77.3 | 86.8 | 98.7
Nc1ccc2ccc3cccc[n+]3c2c1 | 62.8 | + | + | 152.5 | + | 138.0 | + | + | +
